High-throughput results as filed in PubChem BioAssay.
In the library only some 8% were active in any assay of this set; here they are far more common.
KB-3-1 tox: KB-3-1 parental cell cytotoxicity | KB-3-1 viability, CellTiter-Glo ATP luminescence, 72 h | Potency, µM (titrated, usually from 46.1 µM), most hits filed as cytotoxic | 400,000 tested, 1.4% active; also: % is scaled to controls: 0 for no effect and ±100 for the full control effect; nearly all actives have a fitted effect of over 60% in size
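KB-3-1 cells, DMEM (no phenol red) + 10% FBS; compound by pin transfer, 72 h, 37 °C. Readout: CellTiter-Glo luminescence after 10 min. Data normalized, curve-fitted.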
KB-V1 MDR tox: kills drug-selected multidrug resistant KB-V1 cells | AID 1347076 | Potency, µM (doses to about 46.1 µM), actives largely listed as cytotoxic | KB-V1 MDR cells viability, CellTiter-Glo, 72 h | 400,000 tested, 3.4% active; also: % is scaled to controls: 0 for no effect and ±100 for the full control effect; nearly all actives have a fitted effect of over 60% in size
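Cytotoxicity via CellTiter-Glo luminescence after 72 h compound exposure at 37 degrees C. Cells: drug-selected KB-V1 line, DMEM phenol-red free plus 10% FBS. Compounds tested at multiple concentrations; normalized data fitted to concentration-effect curves.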
MCF10A rerep: induces DNA re-replication in MCF 10a normal breast cells; MCF 10A DNA re-replication, Hoechst nuclear intensity, 48 h; 350,000 tested, 2.9% active; Potency, µM (series often up to 46.1 µM), without a hit: top-dose activity, positive = re-replication, actives largely listed as activators; also: % of control where 0% means no effect; nearly all actives have a fitted effect of over 50% in size
HT1080 IDH1KD tx: toxicity to HT-1080 IDH1 knockdown cells (counter line); HT-1080 IDH1 knockdown viability, ATP luminescence, 48 h; Potency, µM (top dose mostly 46.1 µM), for inactives: at the highest dose activity, negative = toxicity, hits mostly cytotoxic; 360,000 tested, 2% active; AID 686971;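 also: 0% = DMSO wells and -100% = cell-free medium wells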
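% activity derives from luminescence (CellTiter-Glo), normalised to DMSO and no-cell wells. HT-1080-IDH1KD cells, 750/well, had 48 h compound exposure at 37 °C.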
HT1080-NT tox: kills 2HG-producing HT-1080-NT fibrosarcoma cells; HT-1080-NT fibrosarcoma viability, CellTiter-Glo ATP luminescence, 48 h; Potency, µM (top dose mostly 46.1 µM), inactives show at the highest dose activity, negative = less viability, actives largely listed as cytotoxic; 360,000 tested, 1.6% active;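 also: NT is the 2HG producing partner of a matched IDH1 knockdown line; 0% = DMSO-treated cells and -100% = media-only wells without cells; nearly all actives have a fitted effect of over 55% in size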
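Viability by CellTiter-Glo luminescence after 48 h compound exposure at 37C of HT-1080-NT cells (750/well, RPMI, 5% FBS). % activity scaled between DMSO wells and medium-only wells, then curve-fitted and categorized by curve class.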
SW480 rereplic: DNA re-replication induction in SW480 cells; SW480 DNA re-replication, Hoechst DNA content imaging, 48 h; Potency, µM (titrated, usually from 46.1 µM), without a hit: top-dose re-replication activation, usual class: activators; 340,000 tested, 1.8% active; AID 624297; also: % of control where 0% means no effect; nearly all actives have a fitted effect of over 55% in size
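SW480 cells exposed to compounds for 48 hr at 37 C, 5% CO2, then Hoechst-stained 40 min. Nuclear DNA content imaged by fluorescence scanning (405 nm excitation, 500-530 nm emission); re-replication scored as increased high-intensity nuclei.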
Numbers without * were called inactive; i = inactive; ? = inconclusive; . = not tested or not shown; [ ] = another dose, or the depositor's remark. Calls follow the shape of the dose curve; as a rule, active = well fitted curve in the direction sought with a large enough effect; inconclusive = small, poorly fitted or top-dose-only effect, or another doubt; inactive = no such curve, though single readings can be large; an effect the other way counts as inactive or inconclusive. Potency is read from the fitted curve at half-maximal effect.

SMILES	KB-3-1 tox	KB-V1 MDR tox	MCF10A rerep	HT1080 IDH1KD tx	HT1080-NT tox	SW480 rereplic
OC(CNCc1ccccc1Cl)COc1ccc(F)cc1 (configuration not stated)	?	i	9%	-6%	-2%	-5%
COc1ccc(-c2cnc3c(NC(C)=O)cc(-c4ccccc4OC)cn23)cc1OC	?	?	.	26µM*	?	.
O=C1NC(Cc2ccc(O)cc2)c2nc3cc(F)c(F)cc3c(=O)n2-c2cc3ccccc3cc21 (configuration not stated)	?	i	.	18µM*	?	.
COC(=O)[C@H](C)NC(=O)NCc1ccc(F)cc1	i	i	-1%	6%	-1%	-6%
CNc1nc(NCc2ccc(N(C)C)cc2)c2sccc2n1	i	i	.	?	?	.
CN(C)S(=O)(=O)c1ccc(N2CCCC2)c(C(=O)NC2CCCCC2)c1	i	i	-3%	3%	10%	-443%
CC(=O)c1ccc2c(c1)CC1(C2)Cc2cc3c(cc2C1)C(=O)CC3 (configuration not stated)	3.7µM*	2.6µM*	4.1µM*	?	?	7.3µM*
COc1ccc(-c2cc(NC(C)=O)c3ncc(-c4ccc(OC)c(OC)c4)n3c2)cc1OC	?	12µM*	.	?	?	.
O=C(O)c1ccc(N2N=C(c3ccccc3)CC2c2ccccc2)cc1 (configuration not stated)	i	i	2.3µM*	-1%	-3%	?
Cc1ccc(Cl)cc1N(C)C(=O)Cn1ncc2c([nH]c3ccccc32)c1=O	i	i	?	9%	19%	21µM*
Cc1cc(NC(=O)CSc2c[nH]c3ccccc23)no1	i	i	4%	-18%	-19%	?
O=C(Cc1ccc(Cl)cc1)Nc1ccc(-c2cc3ccccc3oc2=O)c(Cl)c1	1.3µM*	2.3µM*	2.3µM*	6.5µM*	6.5µM*	7.3µM*
CN(C(=S)Nc1ccccc1F)C1(c2ccccc2Cl)CCCCC1=O (configuration not stated)	i	i	-3%	-5%	6%	0%
